Measured values from PubChem BioAssay (NCATS).
The source made the active and inactive calls. The call rests on the fitted dose curve; in most records, active means well fitted curve in the direction sought with a large enough effect; inconclusive means small, poorly fitted or top-dose-only effect, or another doubt; inactive means no such curve, though single readings can be large or run the other way.

target: Methanococcus maripaludis chaperonin (MmCpn) (UniProt Q6LX38); experiment: High-Throughput Screening for Modulators of Cytosolic Chaperonin Activity: MmCpn Primary Screen (AID 488978); settings: Purified MmCpn ATPase activity, ADP HTRF detection, 10 min; series mostly up to 76.9 µM
Sequence (Q6LX38 1-543): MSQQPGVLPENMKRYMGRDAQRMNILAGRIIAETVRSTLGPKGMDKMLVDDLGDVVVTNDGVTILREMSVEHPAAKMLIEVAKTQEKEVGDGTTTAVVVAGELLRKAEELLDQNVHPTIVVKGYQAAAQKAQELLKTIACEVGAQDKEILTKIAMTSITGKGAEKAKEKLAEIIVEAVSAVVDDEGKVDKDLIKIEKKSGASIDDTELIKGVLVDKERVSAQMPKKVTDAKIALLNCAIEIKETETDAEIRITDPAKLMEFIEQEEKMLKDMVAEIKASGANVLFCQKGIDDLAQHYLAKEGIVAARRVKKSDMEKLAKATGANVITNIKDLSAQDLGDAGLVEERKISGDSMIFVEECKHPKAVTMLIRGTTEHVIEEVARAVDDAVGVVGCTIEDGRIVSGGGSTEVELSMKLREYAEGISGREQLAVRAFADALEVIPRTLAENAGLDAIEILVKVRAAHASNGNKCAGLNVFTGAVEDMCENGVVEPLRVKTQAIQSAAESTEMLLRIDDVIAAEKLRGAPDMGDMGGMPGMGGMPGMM
From the text: Chaperonins are key components of the cellular chaperone machinery. These large complexes consist of two stacked 7-9 membered rings, each containing a central cavity. Substrates are folded within the cavity in an ATP-dependent manner. TRiC is a complex of eight different, essential proteins. As each of the genes encoding the eight subunits is essential for cell viability and no protocol has been developed to overexpress this enzyme to high levels, several groups have turned to the archaeal homolog of TRiC from Methanococcus maripaludis (MmCpn) as a model system for the study of the type II chaperonin family.
MmCpn was kindly provided by the laboratory of Judith Frydman.
1. Dispense 1.5 ul enzyme of either TriC at 100 nM or MmCpn at 50 nM final concentration.
2. Transfer 23 nl of compound to plate, incubate 5 min at RT.
3. 1.5 ul ATP at 30 uM at final concentration dispensed into plate.
4. Incubate for 10 minutes at 37C (MmCPN), 30C (TriC).
5. 3 ul of the Cisbio ADP Transcreener HTRF detection reagent prepared according to protocol dispensed into plate.
6. Incubate for 5 minutes.
7. Read using EnVision plate reader at Excitation = 320nm and Emission = 590nm, 665nm

| Compound | outcome |
| --- | --- |
| CCCCCC[C@@H]([C@@H](C)O)n1cnc2c(N)ncnc21 | inactive |
| N[C@@H](Cc1ccc(F)cc1)C(=O)O | inactive |
| Nc1ncnc2c1ncn2C1CCCC1 | inactive |
| N[C@H](C(=O)O)[C@H]1C[C@@H]1C(=O)O | inactive |
| N=C(N)c1ccccc1 | inactive |
| Nc1nc2[nH]c(=O)cnc2c(=O)[nH]1 | inactive |
| COc1cc2c(CCNC(C)=O)c[nH]c2cc1O | inactive |
| Nc1ccc(-c2ccc3ccccc3n2)cc1 | inactive |
| NC1(C(=O)O)CCCCC1 | inactive |
| CNc1cc(NS(=O)(=O)c2ccc(N)cc2)nc(NC)n1 | inactive |
| C=CCN1CCc2cc(O)c(O)cc2C(c2ccccc2)C1 (stereo not given) | inactive |
| CC(C)(C)c1cc(/C=C(\C#N)C(N)=S)cc(C(C)(C)C)c1O | inactive |
| O=C(O)/C=C/c1ccc(O)c(O)c1 | inactive |
| O=C(O)Cc1ccc(O)c(O)c1 | inactive |
| [Li+] | inactive |
| CN(C)S(=O)(=O)c1ccc2c(c1)/C(=C/c1cc3c([nH]1)CCCC3)C(=O)N2 | inactive |
| Nc1ccc2c3c(cccc13)C(=O)NC2=O | inactive |
| C[C@H](O)C(=O)C1=Nc2c(nc(N)[nH]c2=O)NC1 | inactive |
| CC(=O)SC1CC2=CC(=O)CC[C@]2(C)C2CC[C@@]3(C)C(CC[C@@]34CCC(=O)O4)C12 (stereo not given in full) | inactive |
| CCCCS(=N)(=O)CC[C@H](N)C(=O)O (stereo not given in full) | inactive |

| Compound | outcome |
| --- | --- |
| Cn1c(=O)c2[nH]c(C3CCCC3)nc2n(C)c1=O | inactive |
| O=C(O)C1CN(CCCP(=O)(O)O)CCN1 (stereo not given) | inactive |
| Cc1ccc2c(c1)C(N1CCN(C)CC1)=Nc1cccnc1N2 | inactive |
| O=C(O)CCC(=O)N1CCCC1C(=O)O (stereo not given) | inactive |
| N=C(N)c1ccc(N)cc1 | inactive |
| Nc1nc2c(cnn2CCc2ccccc2)c2nc(-c3ccco3)nn12 | inactive |
| Oc1cc2c(cc1O)C(c1ccccc1)CNCC2 (stereo not given) | inactive |
| CC(N)=NCCCC[C@@H](N)C(=O)O | inactive |
| NCC(O)C1CCCCCCC1 (stereo not given) | inactive |
| CN(C)CCCc1cc(C(=O)Nc2ccc(-c3ccncc3)cc2)ccc1O | inactive |
| Fc1ccc(CN(C2=NCCN2)c2c(Cl)cccc2Cl)cc1 | inactive |
| CCCc1c(-c2ccc(O)cc2)nn(-c2ccc(O)cc2)c1-c1ccc(O)cc1 | inactive |
| CCC(=O)N1CCN(C(=O)c2ccccc2)CC1 | inactive |
| CC(=O)O[C@H]1CC2(C)[C@@H](C[C@@H](O)[C@H]3[C@@]4(C)CC[C@@H](O)[C@@H](C)[C@@H]4CC[C@@]32C)C1=C(CCC=C(C)C)C(=O)O (stereo not given in full) | inactive |
| Cc1nc(N=Nc2ccc(C(=O)O)cc2)c(COP(=O)(O)O)c(C=O)c1O | inactive |
| Cc1ccccc1/C=C/C1=NCCN1 | inactive |
| CN1Cc2sccc2C(c2ccc(O)c(O)c2)C1 (stereo not given) | inactive |
| CN[C@H](CC(=O)O)C(=O)O | inactive |
| Nc1nc2c(nc(Br)n2C2OC3COP(=O)(O)O[C@@H]3C2O)c(=O)[nH]1 (stereo not given in full) | inactive |
| CC(=O)NNC(=O)N1Cc2ccccc2Oc2ccc(Cl)cc21 | inactive |
